Assay [1] is described as follows: blockers of polyQ-driven CASP3 activation – cell-based (AID 1583). The conditions noted are these: polyglutamine-induced caspase-3 activation, cell assay; stronger effect = higher value;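 tested at 10 µM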.
Assay [2] in a line: yeast 75Q aggregation reduction – 75Q-TubU reporter (AID 1593). Particulars: Yeast 75Q polyglutamine aggregation reporter.
A short description of assay [3]: restoration of touch response, mutant HTT neurons – whole organism, C. elegans mechanosensory neurons, N-terminal huntingtin (AID 1599). The conditions noted are these: C. elegans polyQ-huntingtin mechanosensory neurons, stronger effect = higher value.
Assay [4] can be described thus: blockers of cytochrome c efflux from mitochondria – biochemical, purified mitochondria (AID 1603).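 Further: mouse liver mitochondria challenged with calcium chloride; signal normalized to the plate average as 100%.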 Particulars: stronger effect = lower value.
Assay [5] can be described thus: polyglutamine aggregate formation blockers (AID 1604). Particulars: polyglutamine-induced protein aggregation inhibition assay; stronger effect = higher value; tested at 2.5 µM.
Assay [6] is described as follows: glutamate transport activators, MN-1 cells, MN-1 cell line (AID 1612).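 Further: tested at 1 µM final; 0% = mean of DMSO vehicle wells on each plate; positive means more glutamate uptake than control and negative means less.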 The conditions noted are these: MN-1 motor neuron cells, stronger effect = higher value.
Assay [7] is described as follows: GFP-Q80 aggregate reduction, neuronal-like cells, cell-based, NGF-treated PC12, GFPQ80 (AID 1614).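 Further: lower means fewer inclusions and 0 means no inclusions at all.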 Particulars: PC12 NGF-treated GFP-polyQ80 inclusion reduction.
Assay [8] is described as follows: 75Q-TubH aggregate inhibition, S. cerevisiae, yeast (AID 1616). Particulars: S. cerevisiae 75Q-TubH polyglutamine aggregation suppression; stronger effect = higher value.
The nature of assay [9]: compounds altering circadian rhythm period length – cell-based, LOPAC library, luminescence reporter (AID 2774; call rule not given here;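 further: values are relative to mean of DMSO wells on each plate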). Particulars: circadian reporter cells, at 7 µM, actives lie on both sides.
The nature of assay [10]: P. berghei load reduction in hepatocytes – cell-based, HepG2, luciferase luminescence, HepG2 viability, primary screen (AID 624349).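 Further: 100% = mean of DMSO negative control wells on the same plate.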 Particulars: P. berghei liver stage in HepG2, luciferase luminescence, concentration not given here; parasite load remaining: stronger effect = lower value; viability: measured here: HepG2 viability without parasites.
The target of assay [11] is 6-phosphogluconate dehydrogenase, decarboxylating (Homo sapiens) (UniProt P52209). The assay is described as follows: inhibition of human phosphogluconate dehydrogenase – biochemical, recombinant enzyme, NADPH absorbance, primary screen (AID 1159550;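 active means at least 20% inhibition of 6-phosphogluconate dehydrogenase activity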). The conditions noted are these: recombinant 6PGD, NADPH absorbance 341 nm; at 10 µM; stronger effect = higher value.
Sequence of 6-phosphogluconate dehydrogenase, decarboxylating (Homo sapiens) (P52209 whole entry, looked up): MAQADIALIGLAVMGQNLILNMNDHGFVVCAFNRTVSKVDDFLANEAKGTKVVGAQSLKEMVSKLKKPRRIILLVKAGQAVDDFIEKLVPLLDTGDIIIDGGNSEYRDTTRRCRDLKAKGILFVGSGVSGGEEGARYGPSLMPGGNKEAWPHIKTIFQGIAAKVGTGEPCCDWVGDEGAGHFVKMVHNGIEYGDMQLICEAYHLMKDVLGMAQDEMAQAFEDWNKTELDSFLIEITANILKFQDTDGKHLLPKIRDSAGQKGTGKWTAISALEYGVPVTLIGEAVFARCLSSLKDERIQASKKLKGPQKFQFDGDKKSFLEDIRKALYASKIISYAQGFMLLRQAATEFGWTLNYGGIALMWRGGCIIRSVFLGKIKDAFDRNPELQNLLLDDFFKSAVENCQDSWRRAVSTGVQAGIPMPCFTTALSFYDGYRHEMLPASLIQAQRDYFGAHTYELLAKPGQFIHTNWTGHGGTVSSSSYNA
Assay [12] in a line: EMT-state selective cytotoxicity in co-culture – imaging, PC-3E GFP, TEM4-18 mCherry, primary screen (AID 1345086;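 active means compounds killing one labelled cell type while sparing the other, by normalised counts and ratio limits, not self-fluorescent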;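 on all read-outs here: cells exposed to compound for 72 h before imaging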;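 on red/green cell ratio (normalised): normalised mesenchymal count divided by normalised epithelial count so high means epithelial killing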). Particulars: PC-3E GFP / TEM4-18 mCherry co-culture, imaging cell counts, at 1 µM; for red/green cell ratio (normalised): actives lie on both sides, counts scaled to control wells, 1 = unselective.
Assay [13] can be described thus: blockers of cellular phospholipid synthesis – cell-based, LOPAC library, screen 4, primary screen (AID 1347384; call rule not given here). Particulars: animal cells, phospholipid biosynthesis inhibition screen; at 10 µM.
Assay [14] is described as follows: MELAS cybrid and Rieske KO viability enhancers – cell-based, MELAS cybrids, Rieske KO mouse fibroblasts, CellTiter-Glo, primary screen (AID 1508586;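 active means mean z-score across replicates of 1.96 or higher in either the MELAS or the Rieske mutant cell line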;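 further: z relative to plate mean and SD of compound and empty wells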). The conditions noted are these: low glucose.
For assay [15], the target named is Mitogen-activated protein kinase 7 (Homo sapiens) (UniProt Q13164). The assay is described as follows: Gal4-ERK5 driven luciferase induction – cell-based, HTS, primary screen (AID 1508626;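 active means luciferase signal above three times the same-plate solvent-only control wells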;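 further: luciferase driven by Gal4-ERK5 fusion binding five Gal4 sites before minimal TATA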). Particulars: HeLa Gal4-ERK5 transactivation, 18 h, at 5 µM, stronger effect = higher value.
Sequence of Mitogen-activated protein kinase 7 (Homo sapiens) (Q13164 whole entry, looked up, the tested form may be a part): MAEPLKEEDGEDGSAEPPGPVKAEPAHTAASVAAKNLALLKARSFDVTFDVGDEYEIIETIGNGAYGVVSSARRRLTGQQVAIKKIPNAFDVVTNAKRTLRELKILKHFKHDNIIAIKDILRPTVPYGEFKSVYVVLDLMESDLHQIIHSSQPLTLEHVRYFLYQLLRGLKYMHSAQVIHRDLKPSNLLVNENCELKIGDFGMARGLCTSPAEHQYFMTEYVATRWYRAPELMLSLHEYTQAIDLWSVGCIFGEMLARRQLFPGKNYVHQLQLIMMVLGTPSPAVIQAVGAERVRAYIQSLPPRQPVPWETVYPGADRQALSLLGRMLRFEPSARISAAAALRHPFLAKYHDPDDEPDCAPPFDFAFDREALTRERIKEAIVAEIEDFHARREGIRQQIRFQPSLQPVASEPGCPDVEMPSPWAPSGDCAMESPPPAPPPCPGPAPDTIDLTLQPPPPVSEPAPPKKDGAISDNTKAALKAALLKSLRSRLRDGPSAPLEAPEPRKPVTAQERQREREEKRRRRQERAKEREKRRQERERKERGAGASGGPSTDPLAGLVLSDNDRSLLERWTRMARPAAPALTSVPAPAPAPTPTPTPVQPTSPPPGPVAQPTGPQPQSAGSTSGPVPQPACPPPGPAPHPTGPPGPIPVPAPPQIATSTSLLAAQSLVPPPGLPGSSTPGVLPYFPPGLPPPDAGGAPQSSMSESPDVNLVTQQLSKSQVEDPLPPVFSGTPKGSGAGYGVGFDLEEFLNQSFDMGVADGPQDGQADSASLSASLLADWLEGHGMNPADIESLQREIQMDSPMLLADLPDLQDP
The nature of assay [16]: galactose survival enhancers in mitochondrial complex I cybrids – cell-based, galactose medium, ATP luminescence, primary screen (AID 1645843;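 active means z-score of at least 1.8 in each of two replicates, scored against plate mean and spread of sample wells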;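 further: positive z means more ATP and so rescue of galactose-driven cybrid death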). The conditions noted are these: complex I mutant cybrid cells, 72 h, stronger effect = higher value.
Assay [17] is described as follows: compounds altering viability of human ES cells (AID 493140; call rule not given here;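 further: cells exposed to compounds for four days before counting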). Particulars: human embryonic stem cell survival screen; stronger effect = higher value.
Assay [18] in a line: viability loss with induced miR-34 in A549 – imaging, A549 dox-inducible miR-34, nuclei and caspase counts, primary screen (AID 1347080;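 active means compounds whose cell count with miR-34 switched on is under 0.7 times the count with it off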). Particulars: A549 miR-34 inducible, Hoechst nuclei count, 48 h.
In assay [19] the target is NAD(+) hydrolase SARM1 (Homo sapiens) (UniProt Q6SZW1). The assay is described as follows: blocking NAD cleavage by SARM1 SAM-TIR – cell lysate, NAD-Glo luminescence (AID 1508614;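 active means compound whose remaining NAD level is above about 45 nM, limit read from the data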). The conditions noted are these: SAM-TIR HEK293T lysate NADase, at 1 µM, stronger effect = higher value.
Sequence of NAD(+) hydrolase SARM1 (Homo sapiens) (Q6SZW1 whole entry, looked up): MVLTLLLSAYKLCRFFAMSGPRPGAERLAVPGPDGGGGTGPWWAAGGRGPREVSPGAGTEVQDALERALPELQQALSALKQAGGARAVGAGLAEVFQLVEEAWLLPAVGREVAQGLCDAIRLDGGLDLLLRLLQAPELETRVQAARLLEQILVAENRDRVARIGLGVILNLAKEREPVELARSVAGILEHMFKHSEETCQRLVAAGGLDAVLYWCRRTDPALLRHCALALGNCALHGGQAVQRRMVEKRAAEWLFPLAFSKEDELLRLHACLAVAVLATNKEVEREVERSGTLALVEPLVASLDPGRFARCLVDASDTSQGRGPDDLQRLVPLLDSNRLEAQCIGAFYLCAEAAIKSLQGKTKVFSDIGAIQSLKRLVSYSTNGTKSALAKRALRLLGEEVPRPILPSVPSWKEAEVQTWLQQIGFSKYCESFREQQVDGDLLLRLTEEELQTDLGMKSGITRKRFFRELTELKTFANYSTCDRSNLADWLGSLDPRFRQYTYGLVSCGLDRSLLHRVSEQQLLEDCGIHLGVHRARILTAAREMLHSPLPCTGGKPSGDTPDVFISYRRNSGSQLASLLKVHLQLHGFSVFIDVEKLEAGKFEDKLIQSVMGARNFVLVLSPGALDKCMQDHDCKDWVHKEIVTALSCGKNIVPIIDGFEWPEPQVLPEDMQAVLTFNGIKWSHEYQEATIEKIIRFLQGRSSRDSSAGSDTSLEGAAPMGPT
Setting [20] is: measured here: epithelial PC-3E GFP cell survival.
[21] abbreviates: measured here: mesenchymal TEM4-18 mCherry cell survival.
Where [22] appears, read: stronger effect = lower value, cell number ratio, induced over uninduced.
[23] abbreviates: measured here: relative caspase fold change +Dox/-Dox.
[24] abbreviates: measured here: total cells with miR-34 induction, stronger effect = lower value.
Setting [25] is: measured here: total cells without miR-34 induction.

“And” between values parts separate entries of the source, which are not always exact repeats. Equal values may be shown once. For part of these data: Potency and affinity values are given separately. The source made the active and inactive calls. Unless noted, no stated cut-off is given here; in the data, active means parasite load remaining mostly below about 12% (no sharp cut-off); inactive means mostly above about 10%.

Regarding `CC(C)Cn1c(=O)n(C)c(=O)c2[nH]cnc21`, the inhibition was 10.7% in assay [1]; -0.657% (inactive) and 4.73% (inactive) in assay [11]. Besides, the score in [2] stood at 1.18. The same molecule yielded a rescue above control in [3] of -7.15. For the same molecule, the cytochrome c release ratio in [4] came out at 0.66. The molecule further returned an inhibition of aggregation in assay [5] of 80.3%. The glutamate uptake change in assay [6] came out at 11.7%. The inclusion score in [7] came out at 2. In addition, the aggregation suppression score in assay [8] came to 1.34. Moreover, the period change in [9] is 0.065 h (inactive). Moreover, the parasite load remaining in [10] was 31.6% (inactive). Moreover, the viability in assay [10] was found to be 71.5%. For the same molecule, in [12], the red/green cell ratio (normalised) was 0.79 (inactive) and 0.82 (inactive). Besides, the normalised cell number in assay [12] (setting [20]) is 1.26 and 1.32; in assay [12] (setting [21]), 1 and 1.09. Further, the result in [13] was inactive. Further, the z-score is -0.413 (inactive) and 0.263 (inactive) in [14] (MELAS cybrid survival, CellTiter-Glo 48 h, stronger effect = higher value); 0.307 and 0.838 in assay [14] (Rieske KO mouse fibroblast survival, CellTiter-Glo 72 h); 0.71 (inactive) and -0.29 (inactive) and 0.67 (inactive) in [16]. The luciferase signal in assay [15] is 504 AU (active).

Consider `O=c1ccc2cc(O)c(O)cc2o1`, for which the survival in assay [17] is 5.75 (inactive). Moreover, the parasite load remaining in assay [10] is 19.5% (inactive) and 73.2% (inactive). The viability in assay [10] is 92.8% and 68.7%. Also, the inhibition in assay [11] is 2.61% (inactive). The red/green cell ratio (normalised) in [12] was 1.16 (inactive). The normalised cell number in assay [12] (setting [20]) was 0.88; in [12] (setting [21]), 1.02. The fold change in [18] (setting [22]) is 0.832 (inactive); in assay [18] (setting [23]), 1.64. In addition, the cell count in assay [18] (setting [24]) is 6390; in [18] (setting [25]), 7680. Also, the luciferase signal in assay [15] is 72 AU (inactive).

Take `CN1C(CC(=O)c2ccccc2)CCCC1CC(O)c1ccccc1` (stereo not drawn): the inhibition is 17.8% in assay [1] and -10.3% (inactive) in assay [11]. The score in [2] came out at 1.4. Besides, in assay [3], the rescue above control was -4.31. Besides, the cytochrome c release ratio in [4] turned out to be 0.5. The molecule also returned an inhibition of aggregation in [5] of 65.4%. The molecule further returned a glutamate uptake change in [6] of 3.53%. In assay [7], the inclusion score was determined as 2. The same molecule came in with an aggregation suppression score in assay [8] of 1.27. The parasite load remaining in [10] is 97.3% (inactive). The molecule also returned a viability in [10] of 69.7%. Moreover, in [12], the red/green cell ratio (normalised) was 1.04 (inactive). For the same molecule, the normalised cell number in assay [12] (setting [20]) amounted to 0.88; in assay [12] (setting [21]), 0.92. Moreover, the fold change in assay [18] (setting [22]) is 0.965 (inactive); in [18] (setting [23]) it was 1.77. Besides, the cell count was determined as 10200 in [18] (setting [24]) and 10600 in [18] (setting [25]). The remaining NAD in assay [19] was 10 nM (inactive). Moreover, the luciferase signal in assay [15] is 268 AU (active). For the same molecule, the z-score in assay [16] is 0.16 (inactive).

On to `COc1ccc2c(c1OC)C(=O)O[C@H]2[C@H]1c2c(cc3c(c2OC)OCO3)CCN1C`, for which the parasite load remaining in assay [10] is 93.3% (inactive) and 73.1% (inactive). Also, the viability in assay [10] was 64.7% and 94.8%. Besides, the inhibition in assay [11] was 4.17% (inactive). The red/green cell ratio (normalised) in [12] was 1.15 (inactive). The normalised cell number in assay [12] (setting [20]) stood at 1.08; in assay [12] (setting [21]), 1.24. Moreover, the fold change in assay [18] (setting [22]) is 0.877 (inactive); in assay [18] (setting [23]), 1.33. Besides, the figures for the cell count in assay [18] (setting [24]) and in assay [18] (setting [25]) were 8940 and 10200, respectively.

Source of the values: PubChem BioAssay.
